PubChem BioAssay AID1159580 (chemical genetic matrix, 2015)
Hit rate of the full screen: of about 5,500 compounds, about 2,000 (36%) were called active. About 18% were inconclusive and are not listed. Rule as the data show it: active = normalized growth mostly below about 0.91 (no sharp cut-off); inconclusive = no clear call, values can overlap the other calls; inactive = mostly above about 0.92. Some of the results follow.

Experiment: chemical genetic growth profiling, strain panel (AID 1159580);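 also: tested at 20 µM; growth read once vehicle control cultures reached saturation at 30 °C; 1 = growth at the plate median or of vehicle wells; lower values mean less growth of the strain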
Settings: growth OD

Measured: normalized growth

C=C1C2CCC3(C)C(c4ccoc4)OC(=O)CC13OC1CC(OC(C)=O)C(C)(C)C(CC(=O)OC)C12C (configuration not stated)
active: S. cerevisiae deletion strains, locus YKL068W, stronger effect = lower value 1.17 [resistant] | S. cerevisiae deletion strains, locus YKL085W, strain MDH1 (second series), stronger effect = lower value 1.08 [resistant] | S. cerevisiae deletion strains, locus YKL085W, strain MDH1, stronger effect = lower value 1.08 [resistant]
inactive: S. cerevisiae deletion strains, locus YAL021C, strain ccr4, stronger effect = lower value 1.02 | S. cerevisiae deletion strains, locus YAL026C, strain drs2, stronger effect = lower value 1.01 | S. cerevisiae deletion strains, locus YAL030W, strain snc1, stronger effect = lower value 1 | S. cerevisiae deletion strains, locus YBL061C, strain skt5, stronger effect = lower value 0.993 | S. cerevisiae deletion strains, locus YBR009C, strain hhf1, stronger effect = lower value 1 | S. cerevisiae deletion strains, locus YBR021W, strain FUR4, stronger effect = lower value 1 | S. cerevisiae deletion strains, locus YBR023C, strain chs3, stronger effect = lower value 1 | S. cerevisiae deletion strains, locus YBR171W, strain sec66, stronger effect = lower value 1.01 | S. cerevisiae deletion strains, locus YBR229C, strain ROT2, stronger effect = lower value 1 | S. cerevisiae deletion strains, locus YBR231C, strain swc5, stronger effect = lower value 1.02 | S. cerevisiae deletion strains, locus YBR279W, strain paf1, stronger effect = lower value 1.01 | S. cerevisiae deletion strains, locus YCL011C, strain gbp2, stronger effect = lower value 1 | S. cerevisiae deletion strains, locus YCL016C, strain dcc1, stronger effect = lower value 1 | S. cerevisiae deletion strains, locus YCL029C, strain bik1, stronger effect = lower value 0.995 | S. cerevisiae deletion strains, locus YCL061C, strain MRC1, stronger effect = lower value 1.01 | S. cerevisiae deletion strains, locus YCL069W, strain vba3, stronger effect = lower value 1 | S. cerevisiae deletion strains, locus YCR088W, strain abp1, stronger effect = lower value 1.01 | S. cerevisiae deletion strains, locus YDL005C, strain med2, stronger effect = lower value 0.985 | S. cerevisiae deletion strains, locus YDL035C, strain GPR1, stronger effect = lower value 0.993 | S. cerevisiae deletion strains, locus YDL040C, strain nat1, stronger effect = lower value 1.01 | S. cerevisiae deletion strains, locus YDL074C, strain BRE1, stronger effect = lower value 1.02 | S. cerevisiae deletion strains, locus YDL101C, strain DUN1, stronger effect = lower value 1 | S. cerevisiae deletion strains, locus YDL185W, strain tfp1, stronger effect = lower value 0.999 | S. cerevisiae deletion strains, locus YDL192W, strain arf1, stronger effect = lower value 0.985 | S. cerevisiae deletion strains, locus YDR001C, strain nth1, stronger effect = lower value 1.01 | S. cerevisiae deletion strains, locus YDR069C, strain doa4, stronger effect = lower value 1.01 | S. cerevisiae deletion strains, locus YDR101C, strain arx1, stronger effect = lower value 1.05 | S. cerevisiae deletion strains, locus YDR137W, strain rgp1, stronger effect = lower value 0.899 | S. cerevisiae deletion strains, locus YDR159W, strain sac3, stronger effect = lower value 1.03 | S. cerevisiae deletion strains, locus YDR162C, strain NBP2, stronger effect = lower value 0.991 | S. cerevisiae deletion strains, locus YDR195W, strain ref2 1 | S. cerevisiae deletion strains, locus YDR297W, strain sur2, stronger effect = lower value 1.02 | S. cerevisiae deletion strains, locus YDR318W, strain mcm21, stronger effect = lower value 0.992 | S. cerevisiae deletion strains, locus YDR334W, strain swr1, stronger effect = lower value 1.03 | S. cerevisiae deletion strains, locus YDR335W, strain msn5, stronger effect = lower value 1 | S. cerevisiae deletion strains, locus YDR388W, stronger effect = lower value 1 | S. cerevisiae deletion strains, locus YDR392W, strain spt3, stronger effect = lower value 1.01 | S. cerevisiae deletion strains, locus YDR502C, strain sam2, stronger effect = lower value 0.994 | S. cerevisiae deletion strains, locus YEL003W, strain gim4, stronger effect = lower value 1.01 | S. cerevisiae deletion strains, locus YEL037C, strain rad23, stronger effect = lower value 1.02 | S. cerevisiae deletion strains, locus YEL061C, strain CIN8 (second series), stronger effect = lower value 1.01 | S. cerevisiae deletion strains, locus YEL061C, strain CIN8, stronger effect = lower value 1 | S. cerevisiae deletion strains, locus YER015W, strain faa2, stronger effect = lower value 1.01 | S. cerevisiae deletion strains, locus YER016W, strain bim1, stronger effect = lower value 1.01 | S. cerevisiae deletion strains, locus YER110C, stronger effect = lower value 0.99 | S. cerevisiae deletion strains, locus YER111C, strain swi4, stronger effect = lower value 0.988 | S. cerevisiae deletion strains, locus YER155C, strain BEM2 (second series), stronger effect = lower value 1.02 | S. cerevisiae deletion strains, locus YER155C, strain BEM2, stronger effect = lower value 1.01 | S. cerevisiae deletion strains, locus YER167W, strain BCK2, stronger effect = lower value 1.01 | S. cerevisiae deletion strains, locus YFR010W, strain ubp6, stronger effect = lower value 1.01 | S. cerevisiae deletion strains, locus YGL078C, strain dbp3, stronger effect = lower value 1.01 | S. cerevisiae deletion strains, locus YGL086W, strain mad1, stronger effect = lower value 0.998 | S. cerevisiae deletion strains, locus YGL167C, strain pmr1, stronger effect = lower value 1.01 | S. cerevisiae deletion strains, locus YGL173C, strain kem1, stronger effect = lower value 0.998 | S. cerevisiae deletion strains, locus YGL227W, strain vid30, stronger effect = lower value 1 | S. cerevisiae deletion strains, locus YGL240W, strain doc1, stronger effect = lower value 0.991 | S. cerevisiae deletion strains, locus YGL248W, strain PDE1, stronger effect = lower value 0.993 | S. cerevisiae deletion strains, locus YGL253W, strain hxk2, stronger effect = lower value 0.981 | S. cerevisiae deletion strains, locus YGR135W, strain pre9, stronger effect = lower value 0.983 | S. cerevisiae deletion strains, locus YGR252W, strain gcn5, stronger effect = lower value 0.923 | S. cerevisiae deletion strains, locus YHR013C, strain ard1, stronger effect = lower value 1.01 | S. cerevisiae deletion strains, locus YHR027C, strain rpn1, stronger effect = lower value 1.02 | S. cerevisiae deletion strains, locus YHR030C, strain SLT2, stronger effect = lower value 1.01 | S. cerevisiae deletion strains, locus YHR079C, strain IRE1 (second series), stronger effect = lower value 1 | S. cerevisiae deletion strains, locus YHR094C, strain hxt1, stronger effect = lower value 0.999 | S. cerevisiae deletion strains, locus YHR129C, strain ARP1, stronger effect = lower value 1.01 | S. cerevisiae deletion strains, locus YHR142W, strain chs7, stronger effect = lower value 0.99 | S. cerevisiae deletion strains, locus YHR200W, strain rpn10, stronger effect = lower value 1 | S. cerevisiae deletion strains, locus YIL066C, strain RNR3, stronger effect = lower value 1.01 | S. cerevisiae deletion strains, locus YIL073C, strain SPO22, stronger effect = lower value 0.973 | S. cerevisiae deletion strains, locus YIL125W, strain kgd1, stronger effect = lower value 0.998 | S. cerevisiae deletion strains, locus YIR030C, strain dcg1, stronger effect = lower value 0.998 | S. cerevisiae deletion strains, locus YJL092W, strain hpr5, stronger effect = lower value 1.02 | S. cerevisiae deletion strains, locus YJL095W, strain BCK1 (second series), stronger effect = lower value 1.02 | S. cerevisiae deletion strains, locus YJL095W, strain BCK1, stronger effect = lower value 1.01 | S. cerevisiae deletion strains, locus YJL115W, strain asf1, stronger effect = lower value 1.01 | S. cerevisiae deletion strains, locus YJL129C, strain trk1, stronger effect = lower value 0.969 | S. cerevisiae deletion strains, locus YJL134W, strain LCB3, stronger effect = lower value 1.01 | S. cerevisiae deletion strains, locus YJL154C, strain vps35, stronger effect = lower value 1.03 | S. cerevisiae deletion strains, locus YJL164C, strain tpk1, stronger effect = lower value 0.997 | S. cerevisiae deletion strains, locus YJL166W, strain qcr8, stronger effect = lower value 1.02 | S. cerevisiae deletion strains, locus YJL168C, strain set2, stronger effect = lower value 0.998 | S. cerevisiae deletion strains, locus YJL187C, strain SWE1 (second series), stronger effect = lower value 1 | S. cerevisiae deletion strains, locus YJR043C, strain POL32, stronger effect = lower value 1.02 | S. cerevisiae deletion strains, locus YKL160W, strain elf1, stronger effect = lower value 1.01 | S. cerevisiae deletion strains, locus YKR001C, strain vps1, stronger effect = lower value 1.02 | S. cerevisiae deletion strains, locus YKR026C, strain gcn3, stronger effect = lower value 1 | S. cerevisiae deletion strains, locus YKR091W, strain srl3, stronger effect = lower value 1 | S. cerevisiae deletion strains, locus YLL001W, strain dnm1, stronger effect = lower value 1.01 | S. cerevisiae deletion strains, locus YLL026W, stronger effect = lower value 1 | S. cerevisiae deletion strains, locus YLL041C, strain sdh2, stronger effect = lower value 1 | S. cerevisiae deletion strains, locus YLR027C, strain aat2, stronger effect = lower value 0.991 | S. cerevisiae deletion strains, locus YLR039C, strain RIC1, stronger effect = lower value 0.988 | S. cerevisiae deletion strains, locus YLR058C, strain SHM2, stronger effect = lower value 1 | S. cerevisiae deletion strains, locus YLR102C, strain apc9, stronger effect = lower value 1.01 | S. cerevisiae deletion strains, locus YLR221C, strain rsa3, stronger effect = lower value 0.995 | S. cerevisiae deletion strains, locus YLR258W, strain gsy2, stronger effect = lower value 0.994 | S. cerevisiae deletion strains, locus YLR262C, strain YPT6 (second series), stronger effect = lower value 0.972 | S. cerevisiae deletion strains, locus YLR262C, strain YPT6, stronger effect = lower value 0.933 | S. cerevisiae deletion strains, locus YLR268W, strain sec22, stronger effect = lower value 0.984 | S. cerevisiae deletion strains, locus YLR320W, strain mms22, stronger effect = lower value 1.01 | S. cerevisiae deletion strains, locus YLR342W, strain FKS1, stronger effect = lower value 0.992 | S. cerevisiae deletion strains, locus YLR357W, strain rsc2, stronger effect = lower value 1.02 | S. cerevisiae deletion strains, locus YLR370C, strain arc18, stronger effect = lower value 0.998 | S. cerevisiae deletion strains, locus YLR371W, strain rom2, stronger effect = lower value 1.01 | S. cerevisiae deletion strains, locus YLR384C, strain iki3, stronger effect = lower value 1.01 | S. cerevisiae deletion strains, locus YLR418C, strain cdc73, stronger effect = lower value 0.983 | S. cerevisiae deletion strains, locus YML016C, strain PPZ1, stronger effect = lower value 1.03 | S. cerevisiae deletion strains, locus YML032C, strain rad52, stronger effect = lower value 0.999 | S. cerevisiae deletion strains, locus YML120C, strain ndi1, stronger effect = lower value 1.01 | S. cerevisiae deletion strains, locus YML124C, strain tub3, stronger effect = lower value 0.993 | S. cerevisiae deletion strains, locus YMR058W, strain fet3, stronger effect = lower value 1.02 | S. cerevisiae deletion strains, locus YMR078C, strain ctf18, stronger effect = lower value 0.988 | S. cerevisiae deletion strains, locus YMR125W, strain sto1, stronger effect = lower value 1.01 | S. cerevisiae deletion strains, locus YMR129W, stronger effect = lower value 1 | S. cerevisiae deletion strains, locus YMR205C, strain PFK2, stronger effect = lower value 0.97 | S. cerevisiae deletion strains, locus YMR223W, strain ubp8, stronger effect = lower value 0.991 | S. cerevisiae deletion strains, locus YMR231W, strain pep5, stronger effect = lower value 1 | S. cerevisiae deletion strains, locus YMR307W, strain GAS1, stronger effect = lower value 1.03 | S. cerevisiae deletion strains, locus YNL067W, strain RPL9B, stronger effect = lower value 0.998 | S. cerevisiae deletion strains, locus YNL071W, strain lat1, stronger effect = lower value 1.01 | S. cerevisiae deletion strains, locus YNL153C, strain GIM3, stronger effect = lower value 1.02 | S. cerevisiae deletion strains, locus YNL209W, strain ssb2, stronger effect = lower value 1.02 | S. cerevisiae deletion strains, locus YNL233W, strain BNI4, stronger effect = lower value 1 | S. cerevisiae deletion strains, locus YNL248C, strain rpa49, stronger effect = lower value 1.02 | S. cerevisiae deletion strains, locus YNL250W, strain rad50, stronger effect = lower value 0.982 | S. cerevisiae deletion strains, locus YNL271C, strain bni1, stronger effect = lower value 1 | S. cerevisiae deletion strains, locus YNL298W, strain CLA4, stronger effect = lower value 0.997 | S. cerevisiae deletion strains, locus YNL307C, strain MCK1, stronger effect = lower value 0.999 | S. cerevisiae deletion strains, locus YNL322C, strain KRE1 (second series), stronger effect = lower value 1.02 | S. cerevisiae deletion strains, locus YNR049C, strain mso1, stronger effect = lower value 1.02 | S. cerevisiae deletion strains, locus YNR052C, strain pop2, stronger effect = lower value 1.01 | S. cerevisiae deletion strains, locus YOL006C, strain TOP1, stronger effect = lower value 0.984 | S. cerevisiae deletion strains, locus YOL012C, strain htz1 1.69 | S. cerevisiae deletion strains, locus YOL147C, strain pex11, stronger effect = lower value 0.999 | S. cerevisiae deletion strains, locus YOR001W, strain rrp6, stronger effect = lower value 1.03 | S. cerevisiae deletion strains, locus YOR061W, strain CKA2, stronger effect = lower value 1.01 | S. cerevisiae deletion strains, locus YOR069W, strain VPS5, stronger effect = lower value 1.01 | S. cerevisiae deletion strains, locus YOR070C, strain gyp1, stronger effect = lower value 1.02 | S. cerevisiae deletion strains, locus YOR080W, strain dia2, stronger effect = lower value 1.01 | S. cerevisiae deletion strains, locus YOR083W, strain WHI5, stronger effect = lower value 1 | S. cerevisiae deletion strains, locus YOR106W, strain vam3, stronger effect = lower value 0.999 | S. cerevisiae deletion strains, locus YOR136W, strain idh2, stronger effect = lower value 0.989 | S. cerevisiae deletion strains, locus YOR144C, strain elg1, stronger effect = lower value 1 | S. cerevisiae deletion strains, locus YOR184W, strain ser1, stronger effect = lower value 1 | S. cerevisiae deletion strains, locus YOR265W, strain rbl2, stronger effect = lower value 1.01 | S. cerevisiae deletion strains, locus YOR270C, strain vph1, stronger effect = lower value 0.951 | S. cerevisiae deletion strains, locus YOR290C, strain snf2, stronger effect = lower value 0.996 | S. cerevisiae deletion strains, locus YOR316C, strain cot1, stronger effect = lower value 1.01 | S. cerevisiae deletion strains, locus YPL051W, strain arl3, stronger effect = lower value 1.01 | S. cerevisiae deletion strains, locus YPL078C, strain atp4, stronger effect = lower value 1 | S. cerevisiae deletion strains, locus YPL106C, strain sse1, stronger effect = lower value 0.989 | S. cerevisiae deletion strains, locus YPL240C, strain hsp82, stronger effect = lower value 1.02 | S. cerevisiae deletion strains, locus YPR119W, strain clb2, stronger effect = lower value 0.998 | S. cerevisiae deletion strains, locus YPR141C, strain kar3, stronger effect = lower value 1.01 | S. cerevisiae deletion strains, locus YPR163C, strain tif3, stronger effect = lower value 0.991 | S. cerevisiae deletion strains, locus YPR167C, strain met16, stronger effect = lower value 1 | S. cerevisiae deletion strains, strain wtn01, stronger effect = lower value 0.983 | S. cerevisiae strains, strain wild type, stronger effect = lower value 1.01
